Drawing on PubChem BioAssay AID813 (Sanford-Burnham Center for Chemical Genomics, 2007), this text covers activation factor for 101 molecules.

In all, about 64,000 compounds went through this assay and fewer than 10 were called active. These entries were drawn from the full list. Unmarked numbers belong to inactive results.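 How the source made its calls: active means activation factor of at least 2 at 20 µM, relative to controls; inactive means the rest.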

The target of the assay is Alkaline phosphatase, tissue-nonspecific isozyme (Homo sapiens) (UniProt P05186). As to the kind of experiment: human TNAP enzyme activators, primary screen, biochemical, luminescent, intermediate phosphate acceptor level (AID 813). The settings on record: purified TNAP, CDP-star luminescence, 100 mM DEA, 30 min; at 20 µM; stronger effect = higher value; scale: 0 levamisole-inhibited, 1 vehicle-only enzyme.
Alkaline phosphatase, tissue-nonspecific isozyme (Homo sapiens), sequence (P05186 whole entry, looked up): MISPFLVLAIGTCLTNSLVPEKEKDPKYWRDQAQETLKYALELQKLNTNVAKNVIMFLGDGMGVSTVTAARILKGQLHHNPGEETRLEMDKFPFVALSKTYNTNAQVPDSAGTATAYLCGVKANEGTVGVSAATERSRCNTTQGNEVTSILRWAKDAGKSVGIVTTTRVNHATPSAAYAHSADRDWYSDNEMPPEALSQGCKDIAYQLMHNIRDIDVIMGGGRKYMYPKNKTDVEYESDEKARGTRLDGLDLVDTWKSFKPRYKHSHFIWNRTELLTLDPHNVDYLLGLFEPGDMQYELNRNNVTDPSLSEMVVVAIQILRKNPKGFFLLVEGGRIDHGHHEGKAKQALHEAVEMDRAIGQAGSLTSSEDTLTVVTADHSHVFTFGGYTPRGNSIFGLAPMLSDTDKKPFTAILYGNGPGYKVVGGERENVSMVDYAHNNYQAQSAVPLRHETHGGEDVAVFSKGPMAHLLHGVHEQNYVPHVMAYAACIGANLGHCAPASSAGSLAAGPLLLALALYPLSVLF
As to `Cc1cccc(N2CC(C)Cn3c2nc2c3c(=O)n(CC(=O)OCc3ccccc3)c(=O)n2C)c1` (stereo unspecified), the activation factor is 0.9. As to `Cc1ccc(S(=O)(=O)NCCN2CCOCC2)cc1C`, the activation factor is 1. In the case of `Cc1ccc(S(=O)(=O)c2c(N)n(C)c3nc4ccccc4nc23)cc1`, the activation factor is 0.9. Next, `O=C1CN(C(=O)COC(=O)C2CC(=O)N(Cc3ccco3)C2)c2ccccc2N1` (stereo unspecified): 0.9; `Cc1ccc(C)n1-c1ccncc1`: 0.9.

Turning to `O=C(CCN1C(=O)COc2ccccc21)NCCCN1CCN(c2ccc(F)cc2)CC1`, the activation factor was 0.9. Next, `Cc1ccnc(N2CCCC(C(=O)Nc3cc(F)ccc3C)C2)n1` (stereo unspecified): 0.9; `Cc1ccc(S(=O)(=O)NCC(=O)OCC(=O)N2CCc3ccccc32)cc1`: 0.8; `CC1CN(C(=O)c2ccc3c(c2)OCO3)OC(c2ccccc2)O1` (stereo unspecified): 1. As for `O=c1cccc(-c2ccc(Br)cc2)o1`, the figure is 0.9. Next, `COc1cccc(N2C(=O)CC(N3CCN(S(=O)(=O)c4ccccc4)CC3)C2=O)c1` (stereo unspecified): 1; `CCCS(=O)(=O)C(=C1Nc2ccccc2N1)S(=O)(=O)CCC`: 0.9; `O=C(CNC(=O)c1ccco1)OCC(=O)c1ccccc1`: 0.9.

`Cc1cc(C)nc(NC2=NCC(=O)N2c2ccc(Cl)cc2)n1`: the activation factor is 0.9. As for `CCOC(=O)CNC(=O)c1nn(-c2cccc(OC)c2)c(=O)c2ccccc12`, the figure is 0.9; as for `CCCN1Cc2cccc(C(=O)NCc3ccccc3)c2C1=O`, 0.9. As for `CCOC(=O)c1cc2occc2n1CC(=O)NC1CCC(C)CC1` (stereo unspecified), the figure is 0.9. With `Cc1ccc(O)c(NC(=O)COc2cc(C)ccc2C)c1`, the activation factor is 0.9. As for `CCCCn1nc(C(=O)N2CCc3ccccc32)c2ccccc2c1=O`, the figure is 0.9; as for `O=C(OC(C(=O)NC1CCCC1)c1ccc(F)cc1)c1ccno1` (stereo unspecified), 0.9.

For the molecule `O=C(COc1ccccc1Cl)Nn1cnnc1`, the activation factor is 0.9. As for `Cc1oc(CC(C)C)c(CN2CCCC2)c1C(=O)O`, the figure is 0.9; as for `CCn1nnc(NC(=O)c2cc(Cl)c(OC)c(Cl)c2)n1`, 0.9. `COc1ccc(-n2c(SCC(=O)Nc3ccc4c(c3)OCO4)nnc2C(C)N2CCCCC2)cc1` (stereo unspecified): the activation factor was 1. As for `O=C1c2ccccc2C(O)N1Cc1ccccc1` (stereo unspecified), the figure is 1.

Take `CC(=NCc1ccco1)C1=C(O)c2ccccc2C1=O`: the activation factor was 0.9.

Regarding `COC(=O)c1cc(NC2c3ccccc3C(=O)N2c2ccc(Cl)cn2)cc(C(=O)OC)c1` (stereo unspecified), the activation factor was 0.9. Next, `NC(=O)c1ccsc1NC(=O)c1ccco1`: 0.8. Next, `CCC(=O)N1c2ccc(S(=O)(=O)CCC(=O)N3CCN(c4ccccc4)CC3)cc2CC1C` (stereo unspecified): 0.9; `O=C(Cc1c(F)cccc1Cl)N1CCN(C(=O)c2ccco2)CC1`: 0.8. For the molecule `COc1ccc(S(=O)(=O)N2CCN(c3ncnc4c(-c5ccccc5)nsc34)CC2)cc1`, the activation factor is 0.9. Next, `COc1ccc(S(=O)(=O)N2CCCC(C(=O)Nc3ccc(NC(=O)c4ccccn4)cc3)C2)cc1` (stereo unspecified): 0.8; `CCc1nc2oc3ccccc3c(=O)c2c(=O)n1Cc1ccc(OC)cc1`: 0.9. As for `CC1CN(C(=O)CN2C(=O)NC(C)(c3ccccc3)C2=O)CC(C)O1` (stereo unspecified), the figure is 0.9; as for `CCC1=[N+]([O-])C(C)(/C(C)=N\O)N(O)C1(C)C` (stereo unspecified), 1. Next, `OCCCN1c2ccccc2Nc2nnc(-c3ccccc3)cc21`: 4.3 (active). Turning to `CSc1cccc(NC(=O)C2CCCN2S(=O)(=O)c2ccc3c(c2)CCC(=O)N3)c1` (stereo unspecified), the activation factor is 0.9. On to `CCn1c(SCC(=O)Nc2cc(C)c(Cl)cc2OC)nnc1-c1ccco1`, for which the activation factor was 1. Next, `CC(=O)N=c1ncn(CC(COC(C)=O)OC(C)=O)c2nc[nH]c12` (stereo unspecified): 0.9. As for `O=C(Nc1ccon1)c1sc2ccccc2c1Cl`, the figure is 1; as for `COc1ccc(C(=O)CSc2nccc(=O)[nH]2)cc1`, 1. Next, `CN(C)Cc1c(O)ccc2occ(C(O)c3ccccc3)c12` (stereo unspecified): 0.9; `O=C(O)c1cc(S(=O)(=O)N2CCCCCC2)c(Cl)cc1Cl`: 1. With `CCOc1ccc(C(=O)NC2CCN(S(=O)(=O)CC)CC2)cc1`, the activation factor is 0.9. As for `COc1ccc(C(=O)N(CCN2CCOCC2)CC(=O)NC2CCCC2)cc1OC`, the figure is 0.9. Turning to `CC(C)c1ccc(NC(=O)NC2CCCCC2)cc1`, the activation factor was 0.9.

As to `CCn1cc(C(=O)NC2CCCCCC2)c(=O)c2cc(S(=O)(=O)N3CCCCC3)ccc21`, the activation factor was 0.9.

As for `Cc1ncn(C23CC4CC(CC(O)(C4)C2)C3)n1`, the activation factor is 1. Next, `Cc1cccc(C2c3c(n(C)c(=O)n(C)c3=O)N=C3c4ccccc4C(=O)C32)c1` (stereo unspecified): 0.8; `O=C(CN(Cc1ccccc1)C(=O)c1ccc2c(c1)OCCO2)NCc1ccc2c(c1)OCO2`: 0.9. Next, `COc1ccccc1C(=O)Oc1ccc(N2C(=O)CCC2=O)cc1`: 0.9; `CCn1c(=N)n(CC(=O)c2cccc(OC)c2)c2ccccc21`: 1.

Take `CCc1nc(C)cn1S(=O)(=O)c1cc(OC)c(C)cc1C`: the activation factor was 0.9. For the molecule `CCOC(=O)c1sc(NC(=O)c2cc(S(=O)(=O)N3CCOCC3)ccc2C)nc1C`, the activation factor was 0.9. Next, `CC1(C)CC(=O)C2=C(C1)NCN(CCCN1CCOCC1)C2`: 0.9; `COC(=O)[C@H](Cc1ccccc1)NC(=O)Nc1ccc(S(N)(=O)=O)cc1`: 0.9. As for `Cc1ccc(C)c(N2CCN(C(=O)CCCCn3c(=O)[nH]c4ccccc4c3=O)CC2)c1`, the figure is 0.8. As for `CCOc1ccc(CCNC(=O)C(CC)n2nc(C)n3c(cc4sccc43)c2=O)cc1OCC` (stereo unspecified), the figure is 1.

Consider `Cc1cccc(N)c1SC1CCCCC1O` (stereo unspecified), for which the activation factor is 0.9. As for `CC(C)(C)n1nnc(CCc2nnn(C(C)(C)C)n2)n1`, the figure is 0.9; as for `Cc1c2cn[nH]c(=O)c2c(C)n1Cc1ccc(F)cc1`, 0.9; as for `CCN1CCCC1CNC(=O)Cn1cnc2ccc(S(=O)(=O)N3CCC(C)CC3)cc2c1=O` (stereo unspecified), 0.9. Next, `CCOC(=O)CSc1nc2c(c(=O)n(Cc3ccccc3Cl)c(=O)n2C)n1C`: 0.9; `NC(=O)CSc1c[nH]c2ccccc12`: 0.9.

`O=C(CCCOc1ccccc1)Nc1cccc(C(=O)O)c1`: the activation factor was 1. As for `CCCOc1ccc(CN(CCO)CCO)cc1C(=O)OC`, the figure is 0.9. As for `CC(C)(C)c1csc(NC2=NS(=O)(=O)c3ccccc32)n1`, the figure is 0.9; as for `CCn1cc(C(=O)N2CCN(Cc3ccc4c(c3)OCO4)CC2)c2cc(OC)c(OC)cc2c1=O`, 0.9; as for `COC(=O)c1ccccc1NC(=O)C1CCN(S(=O)(=O)c2cc(OC)ccc2OC)CC1`, 0.9. As for `CCOC(=O)N1CCN(C(=O)Cc2ccc(-n3c(=S)[nH]c4ccccc4c3=O)cc2)CC1`, the figure is 1; as for `Cc1ccc(-c2noc(CSc3nnc(-c4ccccc4)n3C)n2)cc1`, 1. Take `CCOc1cc(C)c(Cl)cc1S(=O)(=O)n1nnc2ccccc21`: the activation factor is 0.9. As for `CCOc1ccc(OCC)c(NC(=O)CSc2nnc(Cn3cnc4ccccc43)n2C)c1`, the figure is 0.9; as for `CCOC(=O)c1cccc(NC(=O)C2CCCN(S(=O)(=O)c3cnc[nH]3)C2)c1` (stereo unspecified), 0.9; as for `Cc1cc(C(=O)N2CCN(c3ccccn3)CC2)c(C)o1`, 0.9. As for `Cc1cc(=O)n2c3c(cccc13)CCC2`, the figure is 0.9; as for `CCCCOc1ccc(C(=O)NCc2ccco2)cc1`, 0.9; as for `CC/C(=N\O)C(C)(C)/[N+]([O-])=C/c1ccc(Br)cc1`, 0.9. Regarding `COCCN1C(=O)c2oc3c(C)cc(C)cc3c(=O)c2C1c1cccc(O)c1` (stereo unspecified), the activation factor was 0.8. As for `CCOC(=O)C1C(=O)OC2(CCCC2)C1C(=O)OCC` (stereo unspecified), the activation factor is 0.9.

On to `CC1(C)Cc2c(sc3nc4n(c(=N)c23)CCCCC4)CO1`, for which the activation factor was 0.4. As for `CCCCNC(=O)CSc1nnc(-c2ccco2)n1C`, the figure is 1; as for `C=CCn1c(C2CC(=O)N(c3ccc(C)cc3)C2)nc2ccccc21` (stereo unspecified), 0.9.

For `Cc1cc(C)cc(N(CC(=O)Nc2c(C)n(C)n(-c3ccccc3)c2=O)S(C)(=O)=O)c1`, the activation factor is 0.9. Next, `CC1CCN(c2nc3c(c(=O)[nH]c(=O)n3C)n2CCCc2ccccc2)CC1`: 1.

On to `O=C(CN1CCN(C(=O)c2cccc(F)c2)CC1)Nc1ccccc1F`, for which the activation factor was 1.1. Next, `CC(=O)NCC(=O)N(C)C(C(=O)Nc1ccc2c(c1)OCCO2)c1ccccc1` (stereo unspecified): 1; `O=C(CCCN1C(=O)CCC1=O)Nc1ccc(Cl)c(C(F)(F)F)c1`: 0.9; `CCN(CC)S(=O)(=O)c1cccc(C(=O)NCC(=O)OCC(=O)NCc2ccccc2)c1`: 0.9. As for `CCOC(=O)C1=C(CNC2CCCCC2)NC(=O)NC1c1cc(C)ccc1C` (stereo unspecified), the figure is 0.9.

Regarding `CC1(C)CC(=O)C=C(NC2CC(C)(C)NC(C)(C)C2)C1`, the activation factor is 0.9.

For `CCOC(=O)N1CCN(C(=O)c2ccc3nc4cc(Cl)ccc4c(=O)n3c2)CC1`, the activation factor was 0.9. Consider `CCc1cccc(C)c1NC(=O)CSc1nnc(-c2ccco2)n1N`, for which the activation factor was 1.1. `CCOC(=O)c1c(C2CC2)csc1NC(=O)CSCc1c(C)noc1C`: the activation factor is 0.9. For `CC12CN(Cc3ccccc3)CC(C)(CN(Cc3ccccc3)C1)C2=NO`, the activation factor was 1.2. With `CSCCC1NC2(C(=O)Nc3ccc(Cl)cc32)[C@@H]2C(=O)N(C3CCCC3)C(=O)[C@H]12` (stereo partly specified), the activation factor is 0.9. Consider `COc1cccc(N(C(=O)c2ccn[nH]2)C2(C(=O)Nc3c(C)cccc3C)CCCCC2)c1`, for which the activation factor is 2.8 (active). For `Cc1ccc(N2C(=O)c3oc4ccccc4c(=O)c3C2c2cccnc2)nc1` (stereo unspecified), the activation factor is 0.9. For the molecule `O=C(CSC1=Nc2ccccc2C2=NC(c3ccccc3)C(=O)N12)NCC1CCCO1` (stereo unspecified), the activation factor is 0.9. As for `CC(=O)N1CCN(CCN=CC2=C(O)CC(C)(C)CC2=O)CC1`, the figure is 0.9; as for `O=S(=O)(O)c1nc2ccccc2n1Cc1ccc(Cl)cc1Cl`, 0.9.
